Results as given in PubChem BioAssay AID488890 (Southern Research Specialized Biocontainment Screening …, 2010).
The campaign covered roughly 320,000 compounds. About 1,300 (0.41%) were called active. About 3% were inconclusive and are not listed. No rule for the calls is given here. Not all results are given here. Entries with a potency or affinity are not part of this list.

assay: growth inhibition of non-replicating M. tuberculosis (AID 488890); settings: Mycobacterium tuberculosis non-replicating, at 25 µM, stronger effect = higher value;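 also: plate controls were DMSO cells for no effect and high antibiotic wells for full effect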

Which inhibition does the source give for `N#Cc1c(NCCCO)nc(NCc2ccccc2)c2c1CCN(Cc1ccccc1)C2` here?
The inhibition was 26.6%.

Which inhibition does the source give for `O=C(OCC(=O)C12CC3CC(CC(C3)C1)C2)c1cnccn1` here?
Its inhibition is 17.7%.

With `C/C(=N\NC(=O)c1ccccn1)C12CC3CC(CC(C3)C1)C2` as the compound, how does the inhibition read?
The inhibition was 54.4%.

For `O=C(COC(=O)c1ccccn1)NC12CC3CC(CC(C3)C1)C2`, which inhibition is on record?
The inhibition was 30.9%.

For `O=C(NNC(=O)C12CC3CC(CC(C3)C1)C2)c1ccncc1`, which inhibition is on record?
Its inhibition is 4.55%.

For `CC(C)N1CCN(Cc2nc3ccccc3s2)CC1CCO` (centres undefined), which inhibition is on record?
The inhibition was 8.77%.

For `Cc1cc(C)c2cc(C(=O)Nc3ccc4c(c3)OCO4)[nH]c2c1`, which inhibition is on record?
The inhibition was -16.4%.

With `CCOC(=O)c1c(NC(=O)C(C)N2CCN(S(=O)(=O)c3cccs3)CC2)sc2c1CCC(C)C2` (centres undefined) as the compound, how does the inhibition read?
The inhibition was -4.48%.

For `Cc1ccc(-c2cc(-c3ccc(C)cc3)[n+](C)o2)cc1`, which inhibition is on record?
Its inhibition is 24.7%.

With `COc1ccc(/C=C/C(=O)Oc2ccc(C)cc2)cc1` as the compound, how does the inhibition read?
Its inhibition is 65.3%.

With `CC1Cc2ccccc2N1C(=O)CCS(=O)(=O)c1cccs1` (centres undefined) as the compound, how does the inhibition read?
Its inhibition is 15.3%.

For `COc1ccc(CCNC(=O)Cc2ccc(OC)c(OC)c2)cc1OC`, which inhibition is on record?
The inhibition was 13.8%.

For `COc1ccc(C(C)=O)cc1COC(=O)c1cc2ccccc2cc1O`, which inhibition is on record?
Its inhibition is 2.94%.

Which inhibition does the source give for `O=C(OCc1cc([N+](=O)[O-])cc2c1OCOC2)c1ccc2ccccc2n1` here?
The inhibition was 74.8%.

Which inhibition does the source give for `COc1ccc(C(C)=O)cc1COC(=O)c1cc(C)nc2ccccc12` here?
The inhibition was 7.17%.

For `O=C(Cc1ccccc1[N+](=O)[O-])OCc1cccc([N+](=O)[O-])c1`, which inhibition is on record?
Its inhibition is 34.7%.

For `O=C(OCc1cccc([N+](=O)[O-])c1)c1cnccn1`, which inhibition is on record?
The inhibition was 17.7%.

With `Nc1ccccc1C(=O)OCc1ccc([N+](=O)[O-])cc1` as the compound, how does the inhibition read?
The inhibition was 3.01%.

Which inhibition does the source give for `c1ccc(OCCn2cnc3ccccc32)cc1` here?
The inhibition was 1.01%.

For `CSc1ccccc1OCc1cc(C(=O)N(Cc2nccn2C)C(C)C)no1`, which inhibition is on record?
Its inhibition is -13.1%.

Which inhibition does the source give for `Cc1ccnc(Nc2nc(-c3sc(C)nc3C)cs2)c1` here?
Its inhibition is 36.1%.

With `O=C(NCc1cccnc1)c1cccc(F)c1` as the compound, how does the inhibition read?
Its inhibition is -1.31%.

For `CCn1cc(C(=O)OCC(=O)NCc2ccc3c(c2)OCO3)c(=O)c2ccc(C)nc21`, which inhibition is on record?
Its inhibition is 40.4%.

Which inhibition does the source give for `CCC(C(=O)Nc1ccc2c(c1)OCCO2)n1nnc2ccccc2c1=O` (centres undefined) here?
Its inhibition is 6.85%.
